# Data reported in PubChem BioAssay.
# Calls of active or inactive are those of the source.
# How the values were obtained:
# [1] = test system: Human papillomavirus type 1a protein E7 (residues 44-93); test: small molecules binding HPV E7 44-93 – biochemical, small-molecule microarray, residues 44-93, 635 nm fluorescence, primary screen (AID 1108); conditions: fluorescence 635 nm, higher = more signal;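 note: E7 fragment applied at 1 µg/mL in TBST for 1 h at 4 C; score combines spot fluorescence with its signal to noise ratio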
# [2] = hepatitis C replication reporter changes, two-sided – Huh7 cells, luciferase reporter, HCV replication inhibitor project, primary screen (AID 1109); conditions: Huh7 HCV replicon luciferase reporter, 48 h; higher = more signal;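 note: huh7 hepatoma cells harbouring a luciferase neomycin HCV replicon reporter; luciferase luminescence as measure of HCV replicon replication; test concentration not given here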
# [3] = target: Left-right determination factor 2 (Homo sapiens) (UniProt O00292); test: small molecules binding LEFTY2 protein – biochemical, small-molecule microarray, 635 nm fluorescence scan, primary screen (AID 1110); conditions: higher = more signal
# [4] = target: Calmodulin-1 (Homo sapiens) (UniProt P0DP23); test: small molecules binding calmodulin-1 with EGTA – biochemical, small-molecule microarray, Cy5-labelled CALM1, profiling panel (AID 1111); conditions: Cy5-CALM1 binding fluorescence, higher = more signal;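 note: labelled calmodulin applied in Tris saline Tween buffer holding calcium plus EGTA and DTT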
# [5] = target: Calmodulin-1 (Homo sapiens) (UniProt P0DP23); test: small molecules binding Ca-loaded calmodulin-1 – biochemical, small-molecule microarray, Cy5-labelled CALM1, plus calcium, artefact control for SMM control-protein annotation, profiling panel (AID 1112); conditions: Cy5-CALM1 binding fluorescence, higher = more signal;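 note: score merges spot fluorescence with signal to noise from triplicate slides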
# [6] = probe aWnt5a binding to arrayed compounds – biochemical, biotinylated probe, 635/667 nm fluorescence, primary screen (AID 1113); conditions: small-molecule microarray, higher = more signal;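 note: score merges 667 nm fluorescence intensity with signal-to-noise per printed feature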
# [7] = probe aShh binding to arrayed compounds – biochemical, biotinylated probe, 635/667 nm fluorescence, primary screen (AID 1114); conditions: small-molecule microarray, higher = more signal;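 note: probe is biotin-labelled aShh protein from a stem cell growth factor screen; measures binding of labelled protein to compounds printed on the slide; score merges feature fluorescence at 667 nm with signal-to-noise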
# [8] = probe aNog binding to arrayed compounds – biochemical, biotinylated probe, 635/667 nm fluorescence, primary screen (AID 1115); conditions: small-molecule microarray, higher = more signal;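 note: probe is biotinylated aNog protein used at 0.15 µg/mL for 1 h at 4 C; z-score combines 667 nm fluorescence of each spot with its signal to noise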
# [9] = target: Torsin-1A-interacting protein 1 (Homo sapiens) (UniProt Q5JTV8); test: compound microarray binding of lysate hLAP1 – cell lysate, small-molecule microarray, COS7 lysate, 635/667 nm fluorescence, primary screen (AID 1116); conditions: 635 nm fluorescence, higher = more signal
# [10] = target: Alpha-bungarotoxin (Bungarus multicinctus) (UniProt P60615); test: compounds binding labelled alpha-BTX control protein – biochemical, small-molecule microarray, Alexa647 label, 635/667 nm fluorescence, artefact control for SMM control protein annotation, profiling panel (AID 1117); conditions: alpha-BTX-A647 binding fluorescence, higher = more signal
# [11] = target: Albumin (Bos taurus) (UniProt P02769); test: compounds binding labelled BSA control protein – biochemical, small-molecule microarray, Alexa647 label, 635/667 nm fluorescence, artefact control for SMM control protein annotation, profiling panel (AID 1118); conditions: BSA-A647 binding, fluorescence 635 nm, higher = more signal;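 note: score merges 667 nm emission intensity and signal-to-noise per printed compound spot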
# [12] = probe aXIP binding to arrayed compounds – biochemical, NeuroSMM set, 635/667 nm fluorescence, primary screen (AID 1119); conditions: small-molecule microarray, higher = more signal, called active from +8 up or from −8 down;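 note: probe is the protein aXip251-270 applied at 1 µg/mL to compound-printed slides; binding of probe to printed compounds measured as 667 nm fluorescence plus signal to noise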
# [13] = probe aNOTCH3 binding on compound microarray – biochemical, small-molecule microarray, 635/667 nm fluorescence, primary screen (AID 1120); conditions: higher = more signal;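 note: probe is a biotin-tagged antibody raised against NOTCH3 rather than NOTCH3 protein; score merges spot fluorescence near 667 nm with spot signal to noise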
# [14] = probe aNOTCH2 binding on compound microarray – biochemical, small-molecule microarray, 635/667 nm fluorescence, primary screen (AID 1121); conditions: higher = more signal;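 note: score merges feature fluorescence read at 667 nm with its signal to noise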
# [15] = target: Carbonic anhydrase 2 (Homo sapiens) (UniProt P00918); test: compounds binding carbonic anhydrase 2 – biochemical, small-molecule microarray, Alexa647-labelled CAII, profiling panel (AID 1122); conditions: CAII-A647 binding fluorescence, higher = more signal
# [16] = COS7 lysate on small-molecule microarray, probe aHis, 635 nm (AID 1123); conditions: COS7 cell lysate, fluorescence, higher = more signal;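 note: z-score combines 667nm fluorescence intensity with signal-to-noise per printed compound spot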
# [17] = probe aLAP1 signal on lysate-treated microarray – cell lysate, small-molecule microarray, COS7 lysate, primary screen (AID 1124); conditions: probe aLAP1, fluorescence, higher = more signal;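 note: lysate comes from COS7 cells expressing LAP1 and is applied at 0.3 µg/mL; score merges spot fluorescence near 667 nm with signal-to-noise over triplicate slides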
# [18] = test system: Sam68 (KHDRBS1); test: compounds binding KHDRBS1 protein – biochemical, small-molecule microarray, 635 nm fluorescence, primary screen (AID 1125); conditions: higher = more signal;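 note: score merges 667 nm channel intensity with signal to noise over triplicate slides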
# [19] = test system: Chordin-like protein 2 (CHRDL2); test: compounds binding chordin-like 2 – biochemical, small-molecule microarray, 635 nm fluorescence, primary screen (AID 1126); conditions: fluorescence 635 nm, higher = more signal;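 note: printed compound slides probed with Chrdl2 protein at 4 µg/mL for 1 h at 4 C; score merges 667 nm emission intensity with signal to noise over three replicate slides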
# [20] = target: Concanavalin-A (Canavalia ensiformis) (UniProt P02866); test: compounds binding concanavalin A lectin – biochemical, small-molecule microarray, Alexa647 label, 635 nm, artefact control for SMM control protein annotation, primary screen (AID 1127); conditions: ConA-A647 binding fluorescence, higher = more signal;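 note: z combines 667 nm emission intensity with signal-to-noise across three replicate slides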
# Sequence of Concanavalin-A (Canavalia ensiformis) (P02866 whole entry, looked up): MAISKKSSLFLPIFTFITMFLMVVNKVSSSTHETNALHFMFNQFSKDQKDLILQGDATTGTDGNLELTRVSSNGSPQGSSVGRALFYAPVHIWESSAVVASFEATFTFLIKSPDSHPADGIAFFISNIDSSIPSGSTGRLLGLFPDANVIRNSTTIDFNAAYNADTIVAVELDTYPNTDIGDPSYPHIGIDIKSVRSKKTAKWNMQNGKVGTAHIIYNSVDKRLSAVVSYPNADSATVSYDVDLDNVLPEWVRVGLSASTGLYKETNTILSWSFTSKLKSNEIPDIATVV
# Sequence of Albumin (Bos taurus) (P02769 whole entry, looked up): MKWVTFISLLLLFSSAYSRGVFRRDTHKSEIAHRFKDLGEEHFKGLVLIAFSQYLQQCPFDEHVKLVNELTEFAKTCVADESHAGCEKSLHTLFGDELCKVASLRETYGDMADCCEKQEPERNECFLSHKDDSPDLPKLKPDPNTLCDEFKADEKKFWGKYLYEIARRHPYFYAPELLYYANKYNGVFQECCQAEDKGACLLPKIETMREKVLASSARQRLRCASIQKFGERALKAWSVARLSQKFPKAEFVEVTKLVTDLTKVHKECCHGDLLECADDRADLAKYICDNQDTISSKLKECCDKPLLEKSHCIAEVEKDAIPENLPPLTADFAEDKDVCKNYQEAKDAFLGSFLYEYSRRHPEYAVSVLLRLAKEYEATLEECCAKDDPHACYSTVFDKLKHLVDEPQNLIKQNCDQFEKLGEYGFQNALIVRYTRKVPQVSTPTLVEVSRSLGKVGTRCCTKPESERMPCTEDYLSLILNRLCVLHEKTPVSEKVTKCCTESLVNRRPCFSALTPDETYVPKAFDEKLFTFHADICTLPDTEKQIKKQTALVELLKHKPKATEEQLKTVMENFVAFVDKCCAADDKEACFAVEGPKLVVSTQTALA
# Sequence of Left-right determination factor 2 (Homo sapiens) (O00292 whole entry, looked up): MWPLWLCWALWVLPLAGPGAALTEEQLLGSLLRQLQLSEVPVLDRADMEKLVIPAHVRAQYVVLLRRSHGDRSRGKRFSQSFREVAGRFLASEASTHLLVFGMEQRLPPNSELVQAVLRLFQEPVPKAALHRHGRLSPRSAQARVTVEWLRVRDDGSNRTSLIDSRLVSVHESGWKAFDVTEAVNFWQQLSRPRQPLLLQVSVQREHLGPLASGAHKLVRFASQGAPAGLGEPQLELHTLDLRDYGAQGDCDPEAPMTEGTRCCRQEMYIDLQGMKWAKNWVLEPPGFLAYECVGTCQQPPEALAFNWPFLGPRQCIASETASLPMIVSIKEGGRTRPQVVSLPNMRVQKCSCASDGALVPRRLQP
# Sequence of Torsin-1A-interacting protein 1 (Homo sapiens) (Q5JTV8 whole entry, looked up): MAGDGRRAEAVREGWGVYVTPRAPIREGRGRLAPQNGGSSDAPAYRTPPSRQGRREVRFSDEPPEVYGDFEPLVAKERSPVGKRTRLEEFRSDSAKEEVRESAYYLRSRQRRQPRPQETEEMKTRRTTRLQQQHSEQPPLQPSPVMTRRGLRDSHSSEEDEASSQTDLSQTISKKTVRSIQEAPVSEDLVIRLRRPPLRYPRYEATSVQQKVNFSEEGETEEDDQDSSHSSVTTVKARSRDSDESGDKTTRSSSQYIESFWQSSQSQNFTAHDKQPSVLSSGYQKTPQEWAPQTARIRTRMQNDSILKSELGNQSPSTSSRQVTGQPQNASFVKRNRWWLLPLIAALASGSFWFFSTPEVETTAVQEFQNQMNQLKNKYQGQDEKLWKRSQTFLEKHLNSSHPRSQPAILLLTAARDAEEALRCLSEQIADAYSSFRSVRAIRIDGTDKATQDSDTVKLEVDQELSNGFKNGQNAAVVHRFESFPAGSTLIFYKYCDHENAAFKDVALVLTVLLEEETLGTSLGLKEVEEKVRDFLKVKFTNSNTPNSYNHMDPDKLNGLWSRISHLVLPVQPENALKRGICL
# Sequence of Alpha-bungarotoxin (Bungarus multicinctus) (P60615 whole entry, looked up): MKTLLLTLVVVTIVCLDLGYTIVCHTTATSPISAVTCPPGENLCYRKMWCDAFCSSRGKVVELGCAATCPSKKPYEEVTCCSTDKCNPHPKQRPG
SMILES,composite z-score [1],z-score [2],composite z-score [3],composite z-score [4],composite z-score [5],composite z-score [6],composite z-score [7],composite z-score [8],composite z-score [9],composite z-score [10],composite z-score [11],composite Z-score [12],composite z-score [13],composite z-score [14],composite z-score [15],composite z-score [16],composite z-score [17],composite z-score [18],composite z-score [19],composite z-score [20]
CCOC(=O)C[C@H]1[C@H](OC(=O)c2ccccc2-c2ccccc2)[C@@H](NC(=O)c2ccccc2)c2cc(OCCCO)ccc2N1C(=O)Cc1ccc(OC)cc1,-0.12,-1.31,-0.0713,-0.026,-0.641,-0.107,-0.289,-0.0877,0.593,0.66,-0.261,-0.0282 (inactive),-0.0055,0.669,-0.0956,0.428,0.368,-0.0802,0.0666,0.588
COCCOC(=O)N1C(=O)[C@@]2(c3cc(C#CCNC(N)=O)ccc31)[C@H](C(N)=O)[C@H]1C(=O)O[C@H](c3ccccc3)[C@H](c3ccccc3)N1[C@@H]2c1ccc(OCCO)cc1,1.29,-1.11,0.582,0.701,0.257,-0.1,-0.156,0.271,1.03,0.617,-0.217,0.462 (inactive),0.276,-0.0979,0.52,0.475,0.53,0.815,1.03,1.09
O=C1O[C@@H](c2ccccc2)[C@@H](c2ccccc2)N2[C@@H](c3ccc(O)cc3)[C@]3(C(=O)Nc4ccc(C#CC5=CCCCC5)cc43)[C@@H](C(=O)Nc3nc4ccccc4s3)[C@H]12,1.4,-0.99,1.25,1.48,-0.18,0.428,0.368,2.02,0.825,1.87,0.787,-0.199 (inactive),0.887,0.47,0.58,2.03,0.784,1.29,0.842,1.1
CCN(CC)c1ccc(N2CC=CC34O[C@@H]5/C=C\CCCOC(=O)C5[C@H]3C(=O)N(CCCCCCO)[C@@H]4C2=O)cc1 (stereo not given in full),-0.117,0.444,-1.76,-1.18,-1.05,-0.139,0.147,-0.0439,1.26,-0.855,0.248,0.703 (inactive),-0.194,-0.145,0.898,0.846,0.613,-0.32,-2.28,-0.642
C=C(COC)C(=O)CC[C@H](OC(=O)c1ccccc1-c1ccccc1C(=O)O)c1ccc(OCCO)cc1,0.701,-1.06,0.419,0.0421,-0.774,-0.148,0.351,0.229,3.05,1.16,0.369,0.161 (inactive),0.0628,-0.117,0.425,0.276,1.12,1.09,0.498,0.527
O=C(CS)NCCCCCNC(=O)[C@@H]1C[C@@H]2C(=O)N3CCC[C@H]3C(=O)N2[C@@H]1c1ccc(O)cc1,0.922,0.0311,0.0978,0.195,0.194,-0.0758,0.499,-0.152,0.375,0.542,-0.683,0.647 (inactive),-0.0587,-0.151,0.636,1.86,0.363,0.928,-0.0012,1.15
